# From the supplement of paper PMC10338343
# ± gives the standard deviation.
# Test system: MILI (PIWIL2) piRISC loaded with L1MC piRNA (26 nt)
# Assay: pre-steady-state target cleavage rate (min^-1); guide: L1MC piRNA 5'p-UAACUAAAUACUAUGCAAGCUGUAGG; MIWI and MILI are mouse PIWI proteins and EfPiwi is from a freshwater sponge; tags in brackets are library labels; higher = faster piRNA-guided slicing of the target
# Summary of the method: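 Sequencing of uncleaved targets, normalised to depth and to weakly complementary targets, was the readout of this Cleave-'n-Seq assay. A transcribed, DNA-blocked target RNA library (0.1 nM) was mixed with 1 nM active affinity-purified piRISC carrying one synthetic guide, with or without 500 nM GTSF1 partner protein, in HEPES–potassium acetate buffer at 33 °C for 0–8 or 0–960 min. Three trials were pooled, k3 was capped at 0.0001 min^-1, and a burst-and-steady-state fit gave the pre-steady-state cleavage rate.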
# [1] = auxiliary factor: 500 nM mouse GTSF1
# [2] = auxiliary factor: none (no GTSF1)
Sequence,pre-steady-state target cleavage rate [1],pre-steady-state target cleavage rate [2]
UCCUGGAUGUCGUUGCUUAGUAUUUAGUAA,0.0495 ± 0.02,0.00388 ± 0.0022
UCCUGGAUGUCGAUGCAUAGUAUUUGGUUA,0.0838 ± 0.016,0.00614 ± 0.0029
UCCUGGAUGUCGUCGCAUAGUAUUUAGUUA,0.0893 ± 0.012,0.00436 ± 0.0024
UCCUGGAACAGCUUGCAUAGUAAAUAGUAA,0.143 ± 0.035,–
UCCUGCUACAGCUUGCUUAGUAUAUAGUUA,0.206 ± 0.028,0.00313 ± 0.0023
UCCUGGAUGACCUUGCAUUGUAUUUAGUUA,0.0617 ± 0.0098,0.00446 ± 0.0029
UCCUGCUACAGCUUGCAUAGUCAUUUAGUUA,0.0225 ± 0.0089,0.00473 ± 0.002
UCCUGGAUGUGCAUGCUUAGUAUUUAGUUA,0.0349 ± 0.011,0.0103 ± 0.0032
UCCUGGUACUGCUUGGAUAGUAUUUAGUUA,0.179 ± 0.029,0.00767 ± 0.0042
UCCUGCUACAGGCUUGCAUAGUAUUUAGUUA,0.241 ± 0.014,0.0112 ± 0.0031
UCCUGGAUGUGCUUGCAUAGUAUUUAUGUUA,0.109 ± 0.021,0.0053 ± 0.0027
UCCUGGAUCAGCUUGCAUAGAUAUUAGUUA,0.00566 ± 0.0036,–
UCCUGGAUCUCGUUGCAUAGUAUUUAGUAA,0.114 ± 0.018,0.003 ± 0.0027
UCCUGGAUGUGCUUGCAAGUAUUUAGUUA,0.00781 ± 0.0036,0.00503 ± 0.0024
UCCUGGAUGUCGUUGCAUAGUAUUUAGUCA,0.146 ± 0.024,0.00639 ± 0.002
UCCUGGAUGUCCUUGGAUAGUAUUUAGUAA,0.121 ± 0.019,0.00376 ± 0.0019
UCCUGGAACAGCUUCGUUAGUAUUUAGUAA,0.115 ± 0.017,–
UCCUGGAUGUCGAAGCAUAGUAUUUAGGUUA,0.0552 ± 0.0097,0.00259 ± 0.0025
UCCUGGUACAGCUUGCAUAGAUUUUAGUAA,0.0172 ± 0.008,–
UCCUGGAUGUCGUUGCAUAUUAUUUAGUUA,0.0246 ± 0.0061,0.00364 ± 0.0023

Sequence,pre-steady-state target cleavage rate [1],pre-steady-state target cleavage rate [2]
UCCUGGAUGUCGAUGCAUAGUAUUUAGUCA,0.111 ± 0.02,0.00347 ± 0.0027
UCCUGGAUCAGCUAGCAAAGUAUUUAGUUA,0.0976 ± 0.012,0.00566 ± 0.0019
UCCUGGAUGAGCUUGCAAUGUAUUUAGUUA,0.0269 ± 0.0097,0.00445 ± 0.0026
UCCUGGUACAGCUAGCAUAGUUUUUAGUUA,0.0495 ± 0.011,0.00928 ± 0.0026
UCCUGGAUGAGCUUGGUUAGUAUUUAGUUA,0.195 ± 0.02,0.0158 ± 0.0039
UCCUGGAUGAGCUUGCAAAGUAUUAAGUUA,0.0742 ± 0.012,0.00449 ± 0.0026
UCCUGGAUGUCGAUGCAUAGUAUUUAGUUG [g2:g17:cont:t1G],0.0776 ± 0.013,0.00604 ± 0.0026
UCCUGGUACAGCUUCCUUAGUAUUUAGUUA,0.288 ± 0.052,0.00854 ± 0.0031
UCCUGGAACAGCUUGCAUUGUAUAUAGUUA,0.149 ± 0.017,0.00496 ± 0.0025
UCCUGGAUGUGCAUGCAUAGUAAUUAGUUA,0.0501 ± 0.008,0.00833 ± 0.002
UCCUGGAUCAGCUUCGUUAGUAUUUAGUUA,0.0434 ± 0.0096,0.00279 ± 0.0024
UCCUGGAUGUGCUUGCAUAGUAAUUUAGUUA,0.0286 ± 0.01,0.0056 ± 0.0026
UCCUGGAUCAGCUAGCAUAGUUUUUAGUUA,0.0366 ± 0.0073,0.00382 ± 0.0025
UCCUGGAUCAGCUUGCUUUGUAUUUAGUUA,0.11 ± 0.015,0.0038 ± 0.0028
UCCUGGAUGUCCUUGCAUAGUAUUUAGUGA,0.0966 ± 0.018,0.00382 ± 0.0024
UCCUGGAUGUCGUUGCCUAGUAUUUAGUUA,0.0556 ± 0.0094,0.00949 ± 0.0028
UCCUGGAUGUCGAUCGCAUAGUAUUUAGUUA,0.0384 ± 0.0094,0.00367 ± 0.0026
UCCUCCUACACGAUGCAUAGUAUUUAGUUA,0.267 ± 0.011,0.00666 ± 0.0022
UCCUGGAUGUGCUUGCUUUGUAUUUAGUUA,0.0124 ± 0.0051,0.00696 ± 0.0024
UCCUGGAUGAGCGUGCAUAGUAUUUAGUUA,0.186 ± 0.018,0.0113 ± 0.003

Sequence,pre-steady-state target cleavage rate [1],pre-steady-state target cleavage rate [2]
UCCUGGAUGUCGAUGCAUAGUGAUUUAGUUA,0.00445 ± 0.0044,0.00429 ± 0.0023
UCCUGGAUGAGCUUGCAUAGUGAUUUAGUUA,0.00836 ± 0.0043,0.00434 ± 0.0027
UCCUCCUACAGCUUGCAUUGUAUUUACUUA,0.145 ± 0.021,0.00286 ± 0.0022
UCCUGGUACAGCUUGCAUACUAUUUAGUUA,0.104 ± 0.024,0.00577 ± 0.0035
UCCUGGAUGUCCUUGCAUAGUAUUGUAGUUA,0.102 ± 0.023,0.0041 ± 0.003
UCCUGGAUGUCGUUGGAUACUAUUUAGUUA,< 0.0001,< 0.0001
UCCUCGUACAGCUUGCAAAGUAUUUAGUUA,0.149 ± 0.01,0.00953 ± 0.0024
UCCUGCUACUGCUUGCAUAGAAUUUAGUUA,0.045 ± 0.0093,0.00256 ± 0.002
UCCUGGAUGUCGAUGCAUAGUAUUUGAGUUA,0.125 ± 0.027,0.00324 ± 0.0024
UCCUGGUACAGCUUGCAUUGUUUUUAGUUA,0.0201 ± 0.0095,0.00647 ± 0.0034
UCCUGGAACAGGAAGCAUAGUAUUUAGUAA,0.146 ± 0.013,0.00297 ± 0.0027
UCCUGCUACAGCUUGCAUAGUAUUUAGUCUA,0.116 ± 0.02,0.00343 ± 0.0029
UCCUGGAUGUGCUUGCAUAGGUAUUUAGUUA,0.0061 ± 0.0046,0.00533 ± 0.0032
UCCUGGAUGUCGAUGCCUAGUAUUUAGUUA,0.0127 ± 0.0028,0.00351 ± 0.0023
UCCUGGAUGUCGAUGCAUAGUGUUUAGUUA,0.0372 ± 0.0094,0.0049 ± 0.0026
UCCUGGAUGAGCAUGCAUACUAUUUAGUUA,0.0556 ± 0.011,0.00656 ± 0.0024
UCCUGGAACAGCUUGCAUAGAUAUUUAGUUA,0.0184 ± 0.0071,0.00387 ± 0.0025
UCCUGGAUGUCGAUGGAUAGUAUUUAGUUA,0.0431 ± 0.0076,0.00383 ± 0.0027
UCCUGGAUGUGCUAGCAUAGUAUUUAGUAA,0.12 ± 0.017,0.00339 ± 0.0027
